Measured values published in PubChem BioAssay AID977606 (Broad Institute, 2014).
Out of some 1,500 compounds screened, about 430 (29%) were called active. How the calls were made is not given here. These entries were drawn from the full list. Results with a measured potency or affinity are listed apart.

Assay: insulin secretion activators without glucose, dose response, counter-screen for glucose-dependent insulin secretion activators, cell-based, INS-1E, Gaussia luciferase, luminescence, cherry-pick (AID 977606)
Settings: INS-1E Gaussia luciferase insulin secretion, no glucose, 100% = twice neutral-control luminescence; series mostly up to 35 µM

Compound	outcome
O=C(N=C1SC2CS(=O)(=O)CC2N1c1ccc(F)c(Cl)c1)C1CC1 (stereo not drawn)	inactive
CCCc1nc(-c2cc3cc(C)ccc3[nH]c2=O)no1	inactive
CC(=O)N1CCN(c2nnc(-c3ccc(C)cc3)c3ccccc23)CC1	inactive
O=c1c2sccc2n(Cc2cccc(F)c2)c(=O)n1-c1ccc(F)cc1	inactive
Cc1ccc(-c2ccc([C@@H]3[C@@H]4CN(Cc5ccccc5F)C[C@H]3N4)cc2)cc1	inactive
CC1Oc2ccccc2N(Cc2cccc(F)c2)C1=O (stereo not drawn)	inactive
COc1ccc(CN(C)C(=O)COc2cccc(-n3cnnn3)c2)cc1OC	inactive
COc1cc(/C=N/NC(=O)CNC(=O)c2cccs2)ccc1O	inactive
O=C(Nc1ccc(F)cc1)C1COc2ccccc2O1 (stereo not drawn)	inactive
CN(C(=O)c1ccc(C#N)cc1)c1nnc(-c2cnccn2)s1	inactive
CC(C)CCn1c(=O)c2ccccc2n2c(CN3CCOCC3)nnc12	inactive
COc1ccc(C(=O)/C=C2/c3ccccc3CC(C)(C)N2C)cc1OC	inactive
O=C(NC(=S)Nc1cccc2[nH]ncc12)c1ccccc1	inactive
Nc1[nH]c(C(=O)c2ccccc2)c(-c2ccncc2)c1C(=O)NCc1cccc2ccccc12	inactive
COc1cc(CN2CCC(n3nccc3NC(=O)C3CCOC3)CC2)ccc1F (stereo not drawn)	inactive
COc1ccc(-c2nc(N)ncc2-c2ccc(OC)c(OC)c2)c(O)c1	inactive
COc1ccc(C(=O)c2ccc(OC)c(OC)c2)cc1	inactive
COc1ccc(C(=O)c2cnc[nH]2)cc1OC	inactive
COc1ccc(C(=O)O/N=C(\N)c2ccc(OC)c(OC)c2)cc1	inactive
c1ccc(-c2nnc3n2-c2ccccc2SC3)cc1	inactive
COCCOC(=O)C1=C(C)NC(=O)N(C(C)=O)C1c1ccc(Cl)cc1 (stereo not drawn)	inactive
Cc1cc2nc(-c3ccc(Cl)cc3)c(Cc3ccsc3)n2c(C)c1Br	inactive
CCn1c(C)nc2cc(S(=O)(=O)C(F)(F)F)ccc21	inactive

Compound	outcome
COc1cc2[nH]c3c(Cl)ncnc3c2cc1OC	inactive
COc1ccc(CC(=O)O/N=C(\N)c2ccccc2)cc1OC	inactive
COc1ccc(/C=N/NC(=O)Cn2nnc3ccccc32)cc1OC	inactive
COc1ccc(/C=N/NC(=O)CCOc2ccccc2C)cc1OC	inactive
CNS(=O)(=O)c1ccc2c3c(cccc13)C(=O)N2	inactive
CCOC(=O)c1c(N)c(C#N)c2n1CCCC2	inactive
COc1ccc(CC(=O)OCC(=O)N2CCCc3ccccc32)cc1OC	inactive
O=S(=O)(c1ccc(Cl)nc1)N1CCc2ccccc21	inactive
COc1ccc(NC(=O)C2CCCN2S(=O)(=O)c2ccc3c(c2)CC(C)N3C(C)=O)cc1OC (stereo not drawn)	inactive
COc1ccc(C2=NOC(C(=O)Nc3cccnc3)C2)cc1OC (stereo not drawn)	inactive
CCOC(=O)c1sc2ncn(/N=C/c3cccnc3)c(=O)c2c1C	inactive
COc1cc(C(=O)Nc2ccn(C)n2)ccc1OC(F)F	inactive
O=c1c2ccccc2nc(-c2ccco2)n1/N=C/c1ccco1	inactive
O=c1c2ccccc2nc(-c2ccco2)n1Cc1ccccc1	inactive
O=C([C@H]1O[C@@H](n2ccc(=O)[nH]c2=O)[C@H](O)[C@@H]1O)N1CCN(c2ccc(Cl)cn2)CC1	inactive
Cc1nc2ccccc2c(=O)n1CCCN1CCOCC1	inactive
CCCn1nc(C(=O)NC2CC2)c2ccccc2c1=O	inactive
CCOCCCn1c(SCc2ccccc2)nnc1-c1ccncc1	inactive
CC(C)c1ccc(NC2CCCN(C(=O)c3cccnc3)C2)cc1 (stereo not drawn)	inactive
COc1ccc(CCn2ccc(O)c(Cc3c(F)cccc3Cl)c2=O)cc1OC	inactive
CCN(C[C@H]1N[C@@](CC)(C(=O)OC)[C@H]2C(=O)N(C)C(=O)[C@@H]12)S(=O)(=O)c1ccc(OC)cc1	inactive
COc1ccc(CCC(=O)NC2CCC(C)CC2)cc1 (stereo not drawn)	inactive
COC(=O)C1=C(C)NC(=S)NC1c1ccc(OC)cc1 (stereo not drawn)	inactive

Compound	outcome
CNc1nc(Nc2ccccc2)nc(OCC(F)(F)F)n1	inactive
CCCCN(Cc1nc2ccccc2c(=O)[nH]1)C(=O)c1nn(C)c(=O)c2ccccc12	inactive
c1cn2cc(-c3ccc(CN4CCOCC4)cc3)ccc2n1	inactive
CC(C)CN(C(=O)C1CCCCC1)C1CCS(=O)(=O)C1 (stereo not drawn)	inactive
Cc1ccc(CN(C(=O)c2cccs2)C2CCS(=O)(=O)C2)cc1 (stereo not drawn)	inactive
Cc1c(Cc2ccccc2)sc(NC(=O)c2ccco2)c1C(N)=O	inactive
Cc1c(Cc2ccccc2)sc(NC(=O)C(C)(C)C)c1C(N)=O	inactive
COC(=O)c1cc(S(=O)(=O)NCC2CCN(Cc3cc(C)ccc3C)CC2)c[nH]1	inactive
Cc1ccc(C)c(OCC(=O)Nc2cc(NC(=O)COc3cc(C)ccc3C)cc(C(=O)O)c2)c1	inactive
Cc1ccc(C)c(OCC(=O)NCC(C)(C)N2CCOCC2)c1	inactive
O=C1CC(=O)Nc2cc(S(=O)(=O)NCc3cccs3)ccc2N1	inactive
O=C1CSC(c2cccc(O)c2)N1Cc1ccccc1 (stereo not drawn)	inactive
CC(C)Cc1nc2oc3c(NCc4cccnc4)ncnc3c2c2c1CCC2	inactive
CCOC(=O)C1CCCN(C(=O)c2ccccc2OC(F)(F)F)CC1 (stereo not drawn)	inactive
CN(C)N1C(N)=C(C#N)C(c2ccc(F)cc2)C2=C1CCCC2=O (stereo not drawn)	inactive
O=c1c2ccccc2c(-c2ccccc2)nn1-c1ccccn1	inactive
O=C(O)c1ccc(-n2nc(-c3ccccc3)c3ccccc3c2=O)cc1	inactive
Cc1ccccc1SC1CCN(C(=O)C2CCC(=O)N(C3CC3)C2)CC1 (stereo not drawn)	inactive
COc1ccc(CCNC(=O)C(=O)c2c(C)n(C)c3ccccc23)cc1OC	inactive
CCc1nc(N)nc(N)c1-c1ccc(Cl)c(N=[N+]=[N-])c1	inactive
COc1ccc(C(C)=O)cc1CSCc1cc(C(C)=O)ccc1OC	inactive
CN(C)CCCN(C(=O)CCOc1ccccc1)c1nc2c(F)cccc2s1	inactive
COc1ccc(CCNC(=O)CCn2c(=O)c3cccn3c3cccnc32)cc1OC	inactive

Compound	outcome
COc1ccc(C2=NN(C(=O)c3ccco3)C(c3cccs3)C2)cc1OC (stereo not drawn)	inactive
CC(=O)N1CCN(c2nnc(-c3ccccc3)c3ccccc23)CC1	inactive
COc1ccc(-c2cnnn2-c2ccc(N)cc2)cc1OC	inactive
CCOC(=O)c1cc(-c2ccncc2)nc2c1c(C)nn2-c1ccccn1	inactive
CCOC(=O)c1nc2nc(-c3cccs3)cc(C(F)(F)F)n2n1	inactive
CCN(CC)C(=O)C1(P(=O)(c2ccccc2)c2ccccc2)CCC1	inactive
CCCNC(=O)C1(C)CCCN(Cc2cccn2C)C1 (stereo not drawn)	inactive
CC(C)(C)c1ccc(S(=O)(=O)N2CC(C(=O)O)Oc3ccc(Cl)cc32)cc1 (stereo not drawn)	inactive
N#CCCCc1cc2ccccc2cn1	inactive
Cc1cc(Br)c2c(c1)C1(OCCO1)C(=O)N2	inactive
CCCc1c(C)c2ccc(OCC(C)=O)cc2oc1=O	inactive
CNc1nc(-c2ccccc2)cc(-c2ccccc2)n1	inactive
CCS(=O)(=O)c1nc(S(=O)(=O)c2ccc(C)cc2)c(N2CCC(O)CC2)s1	inactive
COc1ccc(/C=N/NC(=O)Cn2cnc3ccccc3c2=O)cc1OC	inactive
COc1ccc(C(C)=O)cc1Cn1cnc2c(cnn2C)c1=O	inactive
O=C(Nc1cccc(Cl)c1)c1cnn2cccnc12	inactive
O=C(Cn1cnc2sc(-c3ccccc3)cc2c1=O)NCCc1ccccc1	inactive
CCc1nc2ccc(C(=O)NCCCN(C)C)cn2c1N(C)Cc1ccc(OC)cc1	inactive
COc1ccc(C2=NN(C(=O)c3ccco3)C(c3ccco3)C2)cc1OC (stereo not drawn)	inactive
O=C(CCn1ccc2cc(S(=O)(=O)N3CCCC3)ccc21)NCc1cccc(F)c1	inactive
c1ccc(CNc2nc(Oc3ccncc3)c3sccc3n2)cc1	inactive
Cc1cc(Cl)ccc1-c1nc(NCc2ccccc2)nc2ccsc12	inactive
COc1ccc(C2C3CCCCC3(O)CCN2C(=O)c2cccs2)cc1 (stereo not drawn)	inactive

Compound	outcome
CCn1c(SCc2cc(=O)[nH]c3ccccc23)nc2c1c(=O)n(C)c(=O)n2C	inactive
C=CCN(Cc1ccc(OC)c(OC)c1)C(=O)N1CCOCC1	inactive
S=C(NCc1ccccc1)Nc1ccc2cn[nH]c2c1	inactive
CCC(=O)Nc1nnc(Sc2ccc(N(C)C)cc2)s1	inactive
CCSc1nnc(NC(=O)c2csc(C)c2)s1	inactive
CCOc1ccc(CCNC(=O)CCC(=O)c2cccs2)cc1OCC	inactive
CCOC(=O)Cc1csc(NC(=O)c2ccc(OC)c(OC)c2)n1	inactive
COCCn1c(=O)[nH]c2cc(C(=O)Nc3cc(OC)c(OC)c(OC)c3)ccc2c1=O	inactive
COCCNC(=O)CCCn1c(=O)c2ccccc2n(Cc2ccccc2C#N)c1=O	inactive
COc1ccc(CCNS(=O)(=O)c2ccc(Cl)s2)cc1OC	inactive
O=C(c1cc(-c2ccc(F)cc2)nc2ccccc12)N1CCN(C2CCS(=O)(=O)C2)CC1 (stereo not drawn)	inactive
O=C(Nc1ccc(C(=O)N2CCCC2)cc1)c1cccc(C(F)(F)F)c1	inactive
CCOc1ccc(CCNC(=O)COc2cc(=O)n(C)c3ccccc23)cc1OCC	inactive
O=S1(=O)c2ccccc2OC(COCc2ccccc2)CN1C1CC1 (stereo not drawn)	inactive
CC(C)Oc1cccc(C(=O)C2CCCN(C(=O)CCc3cnn(C)c3)C2)c1 (stereo not drawn)	inactive
COc1ccc(-c2nnc3sc(-c4cccs4)nn23)cc1OC	inactive
c1csc(-c2nc(NCC3CCCO3)c3ccccc3n2)c1 (stereo not drawn)	inactive
Cc1cc(NC(=O)COC(=O)c2oc3c(Cl)cccc3c2C)no1	inactive
COc1cc(/C=N/Nc2cc(C)nc(NS(=O)(=O)c3ccc(C)cc3)n2)ccc1O	inactive
CCOc1ccccc1CNS(=O)(=O)c1cnc[nH]1	inactive
CCOc1nc(NC(=O)NS(=O)(=O)Oc2ccccc2Cl)nc(-c2ccccc2)n1	inactive
